Hit rate of the full screen: of about 69,000 compounds, about 8,600 (12%) showed an effect of 50% or more. Shown is part of a subset that was picked to be rich in strong results.
Tested on: Plasmodium berghei
Test: Screen against P. berghei liver stage (PbLuc), transformed with Luciferase, at 10uM
Type: functional, HepG2
Settings: tested at 10 uM

SMILES	INHIBITION
CC(c1c(F)cccc1F)N1CCN(Cc2nccn2C)CC1 (stereo not given)	19.2%
O=C(CN1CCS(=O)(=O)CC1)NC1CCCc2ccccc21 (stereo not given)	-17.2%
Cc1cc(C2CCC2)nc(NCC(C)(C)N2CCCC2)n1	57.2%
CN[C@@H](CO)C(=O)NCc1cc2n(n1)CCCN(C1CCCCC1)C2	12.5%
O=c1n(Cc2ccc(C(F)(F)F)cc2)nc2ncccn12	-80.9%
Cc1cc(-c2cnc(N3CCCC3)nc2-c2ccc(C)s2)on1	32.3%
Cc1nn(C)c2nc(N(CCOc3ccccc3)CC3CCCO3)sc12 (stereo not given)	85.9%
Cc1cc(CN(C)C(=O)Nc2ccccc2C)no1	67.1%
Cc1cc(Oc2ccccc2C)nc(C2CCCN2)n1 (stereo not given)	4.41%
Cc1nc(C)n(CC2CN(CCOc3cccc(C#N)c3)CCO2)n1 (stereo not given)	-5.07%
COc1c(C)cnc(CN(C)C2CCN(C3CCOCC3)CC2)c1C	7.24%
Cc1nn(C)c(Oc2cccc(F)c2)c1NC(=O)C1CCCO1 (stereo not given)	29.8%
CN1CCN(Cc2ccncc2)C(=O)C12CCN(c1nccs1)CC2	58.5%
CN1CCCC1CNC(=O)CCCOc1cccc(F)c1 (stereo not given)	11.5975%
Cc1csc(N2CCC(CCN3CCCC3=O)CC2)n1	-40.5%
NC(=O)CNC(c1ccccc1)c1ccc(OC(F)F)cc1 (stereo not given)	-11.9%
Cn1cnc2c1CCN(c1ccnc(-c3ccccc3)n1)C2	61.2%
O=C([C@@H]1CCO[C@@H]2CCN(CC3CCOCC3)C[C@H]21)N1CCCO1	34.4%
CC(=O)NCCNC(=O)CN1CCOC(Cn2cccn2)C1 (stereo not given)	9.29%
CCO[C@H]1CN(CC2CCOCC2)[C@@H]2CCCO[C@H]12	38.5%
CCCc1ccc2oc(C(=O)N3CCN(CCOC)CC3)c(C)c2c1	-13.1%
Cc1cccc(CN2Cc3ncn(C)c3C(COCC(=O)N(C)C)C2)n1 (stereo not given)	-10.3%
COc1ccc(-c2cc3nc(CCNC(=O)CN(C)C)nn3cn2)cc1	19.4%
O=C(NCC(F)F)c1ccc(S(=O)(=O)N2CCCC(O)C2)cc1 (stereo not given)	37.3%
CCOC1COC2(CCN(CC3CC3)CC2)C1 (stereo not given)	26.7%

SMILES	INHIBITION
O=C(N1CCCC1)N1C[C@@H]2CN(Cc3ccoc3)CCO[C@@H]2C1	80%
Cc1nc2cc(O)nn2c(C)c1CCC(=O)NCCc1ccccc1	22.3%
Cc1cc(C)nc(NCCC(=O)Nc2ccc(Cn3cncn3)cc2)n1	55.1%
Cn1nc2c(cc1=O)CN(Cc1nc(-c3ccccn3)no1)CC2	-19.7%
CC(C)NC(=O)c1cc2c(c3ccccc3n2C)n1C(=O)N(C)C	36.9%
CCNC(=O)c1ccc2c(c1)nc1n2CCN(Cc2ccco2)C1	-9.48%
O=C(NC1CC2(CCN(CCO)CC2)c2ccccc21)c1ccncc1 (stereo not given)	49.7%
COc1ccc(N(c2ccc(C)cc2)c2ccc(C(=O)O)s2)cc1	27.8%
Cc1nc(C2CCCN2C(=O)Cc2ccc(F)cc2)ncc1C(N)=O (stereo not given)	19.6%
O=C(c1ccc(C2CCCO2)s1)N1CCN(c2ccccc2F)CC1 (stereo not given)	80.1%
CCc1n[nH]c(C2CN(C(=O)Cc3cccs3)CCO2)n1 (stereo not given)	-33.7%
CCc1nc(NC2CCN(CC(=O)NC3CC3)CC2)c2cnn(C)c2n1	21.8%
CNC(=O)[C@H]1C[C@@H]2CCN(CCc3ccccc3)C[C@@H]2O1	18.3%
CN1CCN(c2nsc(-c3ccccc3)c2C#N)CC1	33.3%
O=C(NCCN1CCOCC1)c1ccnn1-c1ccc2ccccn12	94%
CCO[C@@H]1CCN(C(=O)c2ccc[nH]2)[C@@H]1Cc1cnn(C)c1	29%
CN(c1ncccc1CNC(=O)c1cscn1)C1CCCCC1	26%
CS(=O)(=O)N1CCOC2(CCCN(c3cnccn3)C2)C1 (stereo not given)	-14%
CN1CC[C@H]2CN(C(=O)COCc3nc4cc(F)ccc4[nH]3)C[C@H]21	47.3%
Cc1cc(C(=O)N2CCCC2c2nc(C)cc(O)n2)on1 (stereo not given)	44.8%
c1cnc(N2CCC(OCCN3CCCCC3)C2)nc1 (stereo not given)	40.6%
Cc1cccc(N2CC[C@@H]3[C@@H](CO[C@H]3CNC(=O)c3ccco3)C2)n1	-44.2%
CCOc1cc(/C=C/c2ncc(C(=O)O)s2)ccc1O	-6.62%
Cc1oc(-c2nc(C#N)c(NCC(C)C)o2)cc1S(=O)(=O)N1CCCC1	22.6%
CC(C)c1nccn1-c1cccc(C2CCN(C)CC2)n1	58%

Source: ChEMBL document CHEMBL4513216, “Probing the Open Global Health Chemical Diversity Library for Multistage-Active Starting Points for Next-Generation Antimalarials” (ACS Infect Dis, 2020)
